# Measurements: PubChem BioAssay (NCI)
# The panel holds about 83,000 compounds, 20% with a hit somewhere; the sample as a whole holds those more often.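 Note: values are percent growth. 100 is the growth of untreated cells, values between 100 and 0 indicate rising inhibition; between -100 and 0 indicates cell death.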 A number with no mark means an inactive call. The source made the active and inactive calls. How the source made its calls: active means growth percent below 10; inactive means the rest.
# Columns and labels:
# Experiment in all cases: NCI-60 one-dose screen, 48 h (100 = growth as untreated, 0 = no growth, -100 = all killed)
# Conditions in all cases: 10 µM unless noted
# SR leukemia = tested on: SR leukemia
# RPMI-8226 leukemia = tested on: RPMI-8226 leukemia
# OVCAR-8 ovarian = tested on: OVCAR-8 ovarian
# OVCAR-5 ovarian = tested on: OVCAR-5 ovarian
# OVCAR-4 ovarian = tested on: OVCAR-4 ovarian
# SK-OV-3 ovarian = tested on: SK-OV-3 ovarian
# IGROV1 ovarian = tested on: IGROV1 ovarian
# OVCAR-3 ovarian = tested on: OVCAR-3 ovarian
# HS 578T breast = tested on: HS 578T breast
# NCI/ADR-RES ovarian = tested on: NCI/ADR-RES ovarian
Compound,growth (SR leukemia),growth (RPMI-8226 leukemia),growth (OVCAR-8 ovarian),growth (OVCAR-5 ovarian),growth (OVCAR-4 ovarian),growth (SK-OV-3 ovarian),growth (IGROV1 ovarian),growth (OVCAR-3 ovarian),growth (HS 578T breast),growth (NCI/ADR-RES ovarian)
Nc1cc(-c2c[nH]c3ccc(F)cc23)nc2cc(-c3c[nH]c4ccccc34)nn12,15.4%,-1.51% (active),4.46% (active),1.01% (active),47.8%,18.5%,16.2%,28.8%,20.7%,10.7%
CCOC(=O)/C(F)=C/C1CC1C1CCN(C(=O)OC(C)(C)C)CC1 (stereo not given),89.6%,102%,103%,111%,94.8%,110%,106%,111%,110%,100%
Fc1cccc(CNc2nc(SCCN3CCOCC3)nc3c2cnn3CC(Cl)c2ccc(Br)cc2)c1 (stereo not given),-18.1% (active),2.98% (active),32.6%,59.9%,27.3%,51.3%,52.2%,49.7%,19.2%,23%
CCOc1ccc2[nH]c(=O)c(C(c3nnnn3CC3CCCO3)N3CCN(Cc4ccccc4)CC3)cc2c1 (stereo not given),111%,99.1%,84.2%,97%,94.9%,79.3%,84.6%,100%,20.1%,90.1%
CS(=O)(=O)c1ccc(-n2nc(C(=O)NCc3ccccc3)cc2-c2ccc(Cl)cc2)cc1,76.7%,56.8%,89.9%,105%,71%,104%,95.9%,99.7%,110%,83.9%
CN1C(=O)C(O)(CC(=O)c2cc3ccccc3oc2=O)c2ccccc21 (stereo not given),71.3%,97.6%,107%,107%,99.9%,94.9%,97.7%,90.5%,99%,98.7%
Cc1ccc(C2CC(c3ccc(S(=O)(=O)NCCNc4nc(N(C)C)nc(N5CCOCC5)n4)cc3)=Nc3c(N)nc(N)nc3N2)cc1 (stereo not given),1.45% (active),23.4%,56.3%,90%,55.7%,77.2%,50.2%,64.9%,47.8%,89.3%
Cn1cc(Nc2ncnc(-c3ccc(N4CCCC4)c(C#N)c3)n2)cn1,28.7%,83.9%,84.4%,85.4%,78.9%,76.4%,51.7%,81.6%,41.3%,67.3%
FC(F)(F)c1cc2c(Cl)ncnc2n1CCN1CCOCC1,-50.8% (active),103%,64.7%,98.4%,19.7%,101%,-58.3% (active),38.5%,95.8%,81.4%
COc1ccc(OC)c(Cn2cc(C#N)c(N)c2C(=O)c2ccc(Br)cc2)c1,14.4%,58%,33.9%,71.1%,57.1%,50.9%,48.7%,55.9%,45.2%,23.2%
CC(C)(C)C(=O)c1c2c(c3ccc4c5ccccc5ccc4n13)C(=O)c1ccccc1C2=O,85.5%,96.6%,96.3%,116%,71.2%,118%,95.7%,94.4%,100%,95.5%
COc1ccc(-c2cc(-c3ccccc3)c(C#N)c(=O)[nH]2)cc1S(N)(=O)=O,100%,100%,113%,99.3%,102%,99.4%,126%,109%,109%,105%
CCCn1c(NC(=O)c2cccc(C(N)=O)c2)nc2ccc(CN3CCCCC3)cc21,31.4%,85.2%,107%,83.3%,98.5%,85.9%,72.4%,112%,111%,111%
COc1cc(CNC(=O)[C@]23CCC(C)(C)CC2C2=CCC4[C@@]5(C)CCC(OC(C)=O)C(C)(C)C5CC[C@@]4(C)[C@]2(C)CC3)ccc1OCc1cn(-c2ccc(Cl)cc2Cl)nn1 (stereo not given in full),103%,89.9%,102%,102%,102%,112%,92.8%,112%,100%,120%
CCCSc1nnc(-c2c(C)nc3sccn23)o1,120%,70.3%,98.3%,85.9%,71.9%,108%,83.8%,98.5%,79.6%,83.5%
Cc1nn(-c2ccccc2)c2nc(C)n(CC(=O)N/N=C/c3cccc([N+](=O)[O-])c3)c(=O)c12,85.8%,85.3%,98.5%,109%,91.2%,92.8%,91.8%,106%,92.7%,97%
COc1ccc(/C=C/c2nc3ccccc3c(=O)n2CC(=O)Nc2ccccc2)cc1,54.7%,81.8%,43.6%,60.6%,0.985% (active),44.9%,49.9%,49.3%,9.93% (active),36.8%
CC[C@]12C=CCN3CC[C@@]4(c5ccc(OC)cc5N(C)[C@H]4[C@@](O)(C(=O)OC)[C@@H]1OC(=O)CCC[P+](c1ccc(OC)cc1)(c1ccc(OC)cc1)c1ccc(OC)cc1)[C@@H]32,15%,-45.5% (active),-86.2% (active),-96.5% (active),-75.3% (active),-85.1% (active),-92.1% (active),-73.6% (active),-65.4% (active),79.9%
Cn1cc(-c2cc3nc(-c4c[nH]c5ccccc45)cc(N)n3n2)c2ccccc21,8.18% (active),-21.9% (active),-73.6% (active),-39.4% (active),-39.9% (active),43.2%,-77.5% (active),-76.3% (active),-9.04% (active),-37.8% (active)
Oc1ccc(F)c(Nc2nc(SCCN3CCOCC3)nc3c2cnn3CC(Cl)c2ccc(Br)cc2)c1 (stereo not given),-2.59% (active),1.15% (active),20.2%,40.5%,31.9%,64.2%,12.5%,25.8%,-23.9% (active),16.4%
C=CCn1c(O)c(N=Nc2nc(-c3cc4ccccc4oc3=O)cs2)c2ccccc21,16.2%,106%,80.9%,18.6%,80.9%,112%,23.9%,49.3%,27.5%,91.6%
O=C(Nc1nc2ccc([N+](=O)[O-])cc2s1)Nc1ccc(Cl)cc1Cl,47.6%,23.5%,48.4%,84.6%,54.6%,4.05% (active),60.7%,65.4%,46.4%,26.6%
CCCCCCCCCCCCCCCCCC(=O)Nc1ccc(OC)cc1,97.7%,99.6%,112%,114%,113%,115%,103%,119%,101%,101%
CN1CCc2c(sc3ncnc(N/N=C/c4cccc(Cl)c4Cl)c23)C1,8.87% (active),-16% (active),-38.6% (active),88%,-24.8% (active),90.6%,10.6%,25.1%,38.2%,49.4%
Nc1nc(-c2ccccc2)c(N=Nc2ccc(Cl)cc2Cl)s1,-33.6% (active),7.32% (active),12.1%,-61.9% (active),-2.75% (active),7.41% (active),-29.7% (active),-70.3% (active),-28.2% (active),-57% (active)
COc1ccc(-c2nc3ccc(-c4nnc(SCC(=O)Nc5ccc(/C(C)=N\O)cc5)o4)cc3[nH]2)cc1,47.9%,36.5%,55.4%,113%,83.3%,80.1%,69.6%,63.3%,6.55% (active),108%
